# Experimental data taken from the supplement of paper PMC8728848.
# This is one part of a sample in which the strongest signals are shown more often than they occur.
# How the values were obtained:
# Assay in all cases: glycan array binding signal (z-score within array); higher = stronger binding
# Conditions in all cases: glycan notation: IUPAC condensed, linker removed
# [1] = target: Fuc(a1-2)Gal(b1-3)GalNAc(b1-3)Gal(a1-4)Gal(b1-4)Glc
# Outline: (§1)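 The binding signal is a Z-score computed within each array. Data were drawn from 3228 arrays in the Consortium for Functional Glycomics database, restricted to those with a known protein sequence. Scores were averaged over arrays of the same protein sequence at different concentrations or buffers, and over linkers, and negative values can be taken as non-binding.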
# [2] = target: Fuc(a1-2)Gal(b1-4)GlcNAc6S
# Outline: as §1
# [3] = target: Fuc(a1-2)Gal6S(b1-4)GlcNAc
# Outline: as §1
# [4] = target: Fuc(a1-2)[Gal(a1-3)]Gal(b1-3)GlcNAc
# Outline: as §1
# [5] = target: Fuc(a1-2)[GalNAc(a1-3)]Gal(b1-4)GlcNAc
# Outline: as §1
# Gal(a1-3)GlcNAc = target: Gal(a1-3)GlcNAc
# Outline: as §1
# Gal(a1-4)Gal(b1-4)Gal = target: Gal(a1-4)Gal(b1-4)Gal
# Outline: as §1
# Gal(a1-4)Gal(b1-4)GalNAc = target: Gal(a1-4)Gal(b1-4)GalNAc
# Outline: as §1
# Gal(a1-6)Glc = target: Gal(a1-6)Glc
# Outline: as §1
# Gal(b1-3)Gal = target: Gal(b1-3)Gal
# Outline: as §1
# [6] = target: Gal(b1-3)[Fuc(a1-4)]GlcNAc(b1-3)Gal(b1-4)GlcNAc
# Outline: as §1
# [7] = target: Gal(b1-3)[Neu5Ac(b2-6)]GlcNAc
# Outline: as §1
# [8] = target: Gal(b1-4)GalNAc(b1-3)[Fuc(a1-2)]Gal(b1-4)GlcNAc
# Outline: as §1
# [9] = target: Gal(b1-4)GlcNAc(b1-3)GalNAc
# Outline: as §1
# [10] = target: Gal(b1-4)GlcNAc(b1-6)[Gal(b1-3)]GlcNAc
# Outline: as §1
# Gal3S6S(b1-4)GlcNAc6S = target: Gal3S6S(b1-4)GlcNAc6S
# Outline: as §1
# Gal4S(b1-4)GlcNAc = target: Gal4S(b1-4)GlcNAc
# Outline: as §1
# Gal6S(b1-4)Glc6S = target: Gal6S(b1-4)Glc6S
# Outline: as §1
# [11] = target: GlcNAc(b1-4)[GlcNAc(b1-6)]GalNAc
# Outline: as §1
# [12] = target: Neu5Ac(a2-3)Gal(b1-3)GalNAc
# Outline: as §1
# [13] = target: Neu5Ac(a2-3)Gal(b1-4)GlcNAc(b1-3)Gal(b1-4)[Fuc(a1-3)]GlcNAc
# Outline: as §1
# [14] = target: Neu5Ac(a2-3)Gal(b1-4)GlcNAc(b1-6)[Gal(b1-3)]GalNAc
# Outline: as §1
# [15] = target: Neu5Ac(a2-3)Gal6S(b1-4)GlcNAc
# Outline: as §1
# [16] = target: Neu5Gc(a2-3)Gal(b1-4)GlcNAc
# Outline: as §1
binder,measurement,setting,value
"Epa1 (Candida glabrata), Q6FUW5_CANGA (protein) MILNPALFLNKCVCIYTTLILLLLTNGGYATSSNDISLASKDPTTFPLGCSPDITTPKKGLSMELYSYDFRKKGSYPCWDAAYLDPNYPRTGYKSHRLLAKVDGVTGNINFYYHATKGCTPQLGHLPASYNYPKPLTMTNFTMLLYGYFRPKVTGFHTFTISADDLLFVNFGAGNAFDCCRRDSSADHFGNYQAYAIWGSKTAKDELTVHLDAGVYYPIRLFYNNREYDGALSFTFKTESNENTVSDFSEYFFSLDDTEEGCPGLISYDSSCASVKTSKIIGIDYHTETPNENLVPITKTIYHLGIPCTGTTTTPLCGSGFYDPLANKCVTINTSSTSSVTKTTSHTTSKEVSFHSSISSQKTLIPKSIPSPYGPIKSQSIPTEMETSSEISSSEYAFSDVISTPSHSPYTKKHSSLNSSSYTSTVIHSLTSYSISQGIFSTSLSEQNITSKSSTDKFSTATSMSNSITQSSIIISQSSTNNENYTTTSMHTSSDKISTETLNNSISTTTSILFSNSSTILKNNTTIISSDKDTHYHPVNPTIVCSTNKTEIICASITQPSISNSNNHWSSSVLRFNSTTVRSTLPSSAGSNETSINVPFSSSTESNASTSSTSTSNSKTVRSTLPSSAGSNETSINVPFSSSTESNTSTSSTSTSNSKTVRSTLPSSAGSNETSINVPFSSSTESNASTSSTSTSNSKTVRSTPFSSAGIIMTSLSQRNNKSASSYASSNSKCYNTADSCRKVHSTPSYLLTSSYTSEGVDYDCSLVSTKLKINDTNCLNNKHTTKSCLKTSVTTTIPTLEIKTARKSSSNTIGLHSYPTSSPNKSISSAPIIGYISSFKTIKTASPSYQTSDLTTITTITSLNNPGSTAVENTHESNDKSRKTSSNDISSKHSVIKETKDAVESSNKSHQTNTLKCSSIIIASSSHNSYESLGGTTLTLTLSKVYSPQNNDTLPFLEISEVNPSRTVLPESSKMMQYLTSTEERNKTARNTIATNIVSISTFHFEGEGNAIRMGYTQLLLMLIGIIVMNIGT",glycan array binding signal (z-score),[1],-0.549
same,glycan array binding signal (z-score),[2],1.65
same,glycan array binding signal (z-score),[3],-0.128
same,glycan array binding signal (z-score),[4],-0.553
same,glycan array binding signal (z-score),[5],-0.557
same,glycan array binding signal (z-score),Gal(a1-3)GlcNAc,0.208
same,glycan array binding signal (z-score),Gal(a1-4)Gal(b1-4)Gal,0.374
same,glycan array binding signal (z-score),Gal(a1-4)Gal(b1-4)GalNAc,1.29
same,glycan array binding signal (z-score),Gal(a1-6)Glc,0.344
same,glycan array binding signal (z-score),Gal(b1-3)Gal,2.4
same,glycan array binding signal (z-score),[6],1.75
same,glycan array binding signal (z-score),[7],0.26
same,glycan array binding signal (z-score),[8],2.42
same,glycan array binding signal (z-score),[9],2.41
same,glycan array binding signal (z-score),[10],2.48
same,glycan array binding signal (z-score),Gal3S6S(b1-4)GlcNAc6S,-0.544
same,glycan array binding signal (z-score),Gal4S(b1-4)GlcNAc,-0.551
same,glycan array binding signal (z-score),Gal6S(b1-4)Glc6S,2.71
same,glycan array binding signal (z-score),[11],-0.556
same,glycan array binding signal (z-score),[12],-0.547
same,glycan array binding signal (z-score),[13],-0.553
same,glycan array binding signal (z-score),[14],1.96
same,glycan array binding signal (z-score),[15],-0.557
same,glycan array binding signal (z-score),[16],-0.549
